Among the test systems are SK-MEL-2 melanoma; EKVX NSCLC; SN12C renal; UO-31 renal; TK-10 renal; ACHN renal; CAKI-1 renal; A498 renal; CCRF-CEM leukemia; MOLT-4 leukemia; SR leukemia; RPMI-8226 leukemia; OVCAR-8 ovarian; OVCAR-5 ovarian; OVCAR-4 ovarian; SK-OV-3 ovarian; IGROV1 ovarian; OVCAR-3 ovarian; HS 578T breast; NCI/ADR-RES ovarian.
Holding throughout (test): NCI-60 one-dose screen, 48 h (100 = growth as untreated, 0 = no growth, -100 = all killed)
Holding throughout (conditions): 10 µM unless noted

Structures are written as SMILES. This is part of a sample that, as a whole, favours compounds with a hit. Of some 83,000 tested, about 20% had one in any assay.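 In brief: 96-well plates, 48 h treatment, single concentration, percent growth endpoint.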 Values without a mark were called inactive. The source made the active and inactive calls. How the source made its calls: active means growth percent below 10; inactive means the rest.

As for `O=C(N/N=C/c1c[nH]c2ccccc12)Nc1ccccc1Cl`, the growth in the assay with SK-MEL-2 melanoma was 13.9%; in the assay on EKVX NSCLC, 2.29% (active); with SN12C renal, 0.991% (active); in the assay on UO-31 renal it was 23.2%; in the assay with TK-10 renal, 34.2%; in the assay on ACHN renal, 10.7%. Also, the growth in the assay on CAKI-1 renal is 16.1%; in the assay on A498 renal, -8.24% (active); with CCRF-CEM leukemia, 9.84% (active); in the assay on MOLT-4 leukemia, 5.56% (active); with SR leukemia, 5.61% (active); with RPMI-8226 leukemia, 7.68% (active). In addition, the growth in the assay with OVCAR-8 ovarian was -7.94% (active); in the assay with OVCAR-5 ovarian, 23.1%; with OVCAR-4 ovarian, 53.9%; in the assay on SK-OV-3 ovarian, 15.4%; in the assay with IGROV1 ovarian it was 19.9%; with OVCAR-3 ovarian it was -28.4% (active). Also, the growth in the assay on HS 578T breast was 8.49% (active); in the assay on NCI/ADR-RES ovarian it was -9.92% (active).
Regarding `CN(C)CCCc1ccc(Nc2cnn(C)c(=O)c2Cl)cc1`, the growth with SK-MEL-2 melanoma is 112%; in the assay on EKVX NSCLC it was 98.1%; in the assay with SN12C renal, 100%; in the assay on UO-31 renal, 88.1%; in the assay with TK-10 renal, 109%; in the assay on ACHN renal it was 113%. Besides, the growth in the assay with CAKI-1 renal was 83.5%; in the assay with A498 renal it was 94.7%; in the assay with CCRF-CEM leukemia, 102%; with MOLT-4 leukemia it was 115%; in the assay with SR leukemia it was 62.2%; in the assay with RPMI-8226 leukemia, 102%. Besides, the growth was 106% in the assay with OVCAR-8 ovarian; 126% with OVCAR-5 ovarian; 100% in the assay with OVCAR-4 ovarian; 131% in the assay with SK-OV-3 ovarian; 104% in the assay on IGROV1 ovarian; 105% with OVCAR-3 ovarian. For the same compound, the values for the growth with HS 578T breast and with NCI/ADR-RES ovarian were 105% and 109%, respectively.
In the case of `COc1ccc(-c2nc3ccc(-c4nnc(SCc5ccccc5)o4)cc3[nH]2)cc1`, the growth in the assay with SK-MEL-2 melanoma is 11%; with EKVX NSCLC it was -0.06% (active); in the assay with SN12C renal, -66.3% (active); in the assay with UO-31 renal, -44.2% (active); in the assay on TK-10 renal it was -35.3% (active); with ACHN renal, -85.2% (active). In addition, the growth in the assay with CAKI-1 renal was -77.1% (active); in the assay with A498 renal, -36.2% (active); in the assay on CCRF-CEM leukemia, 13.9%; with MOLT-4 leukemia it was 11.5%; in the assay on SR leukemia it was 6.93% (active); with RPMI-8226 leukemia, 7.16% (active). The growth with OVCAR-8 ovarian is -36.8% (active); with OVCAR-5 ovarian, 46.8%; with OVCAR-4 ovarian, -57.7% (active); in the assay with SK-OV-3 ovarian, 5.77% (active); with IGROV1 ovarian, -17.1% (active); in the assay on OVCAR-3 ovarian it was -33.1% (active). For the same compound, the growth in the assay on HS 578T breast is -17.5% (active); with NCI/ADR-RES ovarian, -65.6% (active).
`CC1=C(C)C(=O)C(N2CCSCC2)=CC1=O`: the growth is 94.6% in the assay with SK-MEL-2 melanoma; 92.6% in the assay on EKVX NSCLC; 100% in the assay on SN12C renal; 76.2% with UO-31 renal; 130% with TK-10 renal; 96.6% in the assay with ACHN renal. The growth in the assay on CAKI-1 renal is 93.2%; in the assay on A498 renal it was 98.2%; in the assay on CCRF-CEM leukemia, 81%; with MOLT-4 leukemia it was 86.3%; in the assay on SR leukemia it was 111%; with RPMI-8226 leukemia it was 72.9%. Also, the growth with OVCAR-8 ovarian was 92.7%; with OVCAR-5 ovarian it was 97.2%; in the assay on OVCAR-4 ovarian it was 94.4%; in the assay on SK-OV-3 ovarian it was 105%; in the assay with IGROV1 ovarian, 92.9%; in the assay on OVCAR-3 ovarian, 101%. The figures for the growth in the assay on HS 578T breast and in the assay on NCI/ADR-RES ovarian were 103% and 93.7%, respectively.
Consider `CCc1ccccc1-c1nc(CN[C@@H]2C[C@@H]3C[C@H]([C@H]2C)C3(C)C)c(C)o1`, for which the growth in the assay on SK-MEL-2 melanoma is -83.6% (active); with EKVX NSCLC, -81.8% (active); with SN12C renal, -79.3% (active); in the assay on UO-31 renal, -87.8% (active); in the assay on TK-10 renal, -88.9% (active); in the assay on ACHN renal, -97.9% (active). Moreover, the growth is -95% (active) in the assay on CAKI-1 renal; -90.9% (active) in the assay on A498 renal; 3.82% (active) in the assay with CCRF-CEM leukemia; -28.2% (active) in the assay with MOLT-4 leukemia; -15.6% (active) in the assay on SR leukemia; -13.9% (active) in the assay with RPMI-8226 leukemia. Also, the growth was -66.4% (active) in the assay on OVCAR-8 ovarian; -87.4% (active) in the assay with OVCAR-5 ovarian; -42.9% (active) in the assay with OVCAR-4 ovarian; -79.8% (active) in the assay with SK-OV-3 ovarian; -85% (active) in the assay with IGROV1 ovarian; -61.6% (active) in the assay on OVCAR-3 ovarian. Also, the growth in the assay on HS 578T breast is -43.4% (active); in the assay on NCI/ADR-RES ovarian, -78.4% (active).
With `CN(CCSSCCN1CCOCC1)C(=O)Oc1cc2c(c3ccccc13)[C@H](CCl)CN2C(=O)c1cc2cc(OCCCN3CCC3)ccc2[nH]1`, the growth was -84.3% (active) with SK-MEL-2 melanoma; -61.3% (active) in the assay on EKVX NSCLC; -9.12% (active) in the assay with SN12C renal; -16.7% (active) in the assay with UO-31 renal; -10.3% (active) with TK-10 renal; -66.8% (active) in the assay on ACHN renal. The growth in the assay on CAKI-1 renal is -48.1% (active); in the assay with A498 renal it was -14.5% (active); with CCRF-CEM leukemia, -41.3% (active); in the assay on MOLT-4 leukemia it was -39.8% (active); with SR leukemia it was -26.2% (active); with RPMI-8226 leukemia, -28.5% (active). Further, the growth in the assay with OVCAR-8 ovarian was -15.7% (active); in the assay with OVCAR-5 ovarian it was -36.7% (active); in the assay on OVCAR-4 ovarian, -28.7% (active); with SK-OV-3 ovarian, -27.7% (active); with IGROV1 ovarian, -22.1% (active); with OVCAR-3 ovarian, -46.7% (active). Further, the growth was -16.8% (active) in the assay on HS 578T breast and -30.4% (active) in the assay on NCI/ADR-RES ovarian.
With `COc1ccc2oc(=O)c(-c3csc(N/N=C(\C)c4cc(OC)c(OC)c(OC)c4)n3)cc2c1`, the growth in the assay on SK-MEL-2 melanoma was 99.7%; in the assay on EKVX NSCLC, 94.7%; with SN12C renal it was 80.5%; in the assay on UO-31 renal, 90.8%; with TK-10 renal, 94.2%; with ACHN renal it was 78.7%. Also, the growth in the assay on CAKI-1 renal was 97.8%; in the assay on A498 renal it was 145%; with CCRF-CEM leukemia, 81.3%; in the assay with MOLT-4 leukemia it was 81%; in the assay with SR leukemia, 70.4%; in the assay with RPMI-8226 leukemia, 72.9%. The growth with OVCAR-8 ovarian is 86.2%; with OVCAR-5 ovarian, 109%; in the assay with OVCAR-4 ovarian it was 86.5%; with SK-OV-3 ovarian it was 172%; in the assay on IGROV1 ovarian it was 91.2%; in the assay with OVCAR-3 ovarian it was 110%. For the same compound, the growth with HS 578T breast is 110%; with NCI/ADR-RES ovarian, 77.9%.
Consider `O=C1CCC(N2C(=O)c3cccc(NCCOCCOCCOCCC(=O)NCCCC(=O)NC(c4ccc5c(c4)OCO5)c4cc(Cl)c5cccnc5c4O)c3C2=O)C(=O)C1` (stereo not given), for which the growth in the assay with SK-MEL-2 melanoma was -5.74% (active); in the assay with EKVX NSCLC, 38.1%; in the assay on SN12C renal, 26.9%; in the assay on UO-31 renal it was 64.5%; in the assay with TK-10 renal it was 95.2%; with ACHN renal, 89.3%. In addition, the growth with CAKI-1 renal is 69.8%; in the assay with A498 renal, 104%; with CCRF-CEM leukemia, -4.69% (active); with MOLT-4 leukemia it was 8.18% (active); with SR leukemia it was 5.36% (active); in the assay on RPMI-8226 leukemia it was 16.1%. In addition, the growth with OVCAR-8 ovarian is 32.7%; in the assay on OVCAR-5 ovarian, 63.8%; with OVCAR-4 ovarian it was 60.2%; with SK-OV-3 ovarian, 51.1%; with IGROV1 ovarian, 15.8%; in the assay on OVCAR-3 ovarian, 10.9%. Besides, the results for the growth with HS 578T breast and in the assay with NCI/ADR-RES ovarian were 64.6% and 92.4%, respectively.
